# Over roughly 68,000 sequences, “fluorescence intensity (a.u.)” has its median near 9,100; the highest 2% begin near 16,000. This excerpt belongs to a sample that is enriched for the highest values.
# Target: OsWRKY34 (Oryza sativa, UniProt Q0JBA9 1-250)
# Test: protein-binding microarray (RPBM); PBS, 2% BSA, 51.3 ng/ul salmon testes DNA, 50 uM zinc acetate, 200 nM TF, 25 C, 1 h; high values mean tight binding
# Details: protein: recombinant; tags: N-terminal polyhistidine and DsRed monomer fusion (pET32a); label: CyDye5-dUTP incorporated in the synthesized complementary strand; 3' TTTTT single-stranded linker to array surface; dsDNA, one strand shown
# Procedure, shortened: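 Using Ni–NTA, transcription factors fused N-terminally to polyhistidine and DsRed were purified after expression in E. coli BL21-CodonPlus. These were incubated at 200 nM with a blocked, double-stranded custom Agilent array for 1 h at 25 °C in a buffer containing 50 µM zinc acetate, and the array was washed. The binding signal is per-feature fluorescence intensity (arbitrary units) on an Axon 4000B scanner.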
# OsWRKY34, sequence (Q0JBA9 entry or part of it): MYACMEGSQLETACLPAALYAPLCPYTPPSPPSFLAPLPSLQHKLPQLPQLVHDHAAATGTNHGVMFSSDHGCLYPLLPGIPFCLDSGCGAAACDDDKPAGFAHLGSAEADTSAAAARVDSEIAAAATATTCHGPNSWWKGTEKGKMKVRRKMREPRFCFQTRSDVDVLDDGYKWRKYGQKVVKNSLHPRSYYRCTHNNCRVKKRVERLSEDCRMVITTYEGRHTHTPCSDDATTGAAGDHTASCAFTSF
row,Sequence,binding signal
1,TTGTTTGCACCGGTTTTGACAGTTCAGGGATCGGTTGTATCGGAGTCACCTAGTGCAG,8200 fluorescence intensity (a.u.)
2,GTTGCAAAAGAGGCCTCTGACATGGTTCTTGCTGATGACACGGAGTCACCTAGTGCAG,8450 fluorescence intensity (a.u.)
3,GAGGTTGTTTTGTCGTCTAGCAAGTGTGTGTCGGGTGGCGCGGAGTCACCTAGTGCAG,9220 fluorescence intensity (a.u.)
4,TTTTTGGTGGGGTAGAGTTGTATTTGGTTTGAGGCCAATTCGGAGTCACCTAGTGCAG,9480 fluorescence intensity (a.u.)
5,TTCTTTTTCGTTTTCTTCTCATTCTTCTTTTTTTTCCTTTCGGAGTCACCTAGTGCAG,14300 fluorescence intensity (a.u.)
6,ACCATCAAGTTCTGCTTTTCTTCCCCATGTTTTTTTGCCCCGGAGTCACCTAGTGCAG,10700 fluorescence intensity (a.u.)
7,TTGTCCTCAGCCGGCAGTGTAGGTTCCGGGAGGGCGGGGTCGGAGTCACCTAGTGCAG,19300 fluorescence intensity (a.u.)
8,CATATTATAAATCATTTGACTTTTTTCATATTCAAAATTTCGGAGTCACCTAGTGCAG,9090 fluorescence intensity (a.u.)
9,GTTGGTTGGTTGGTTGGTTGGCTTCTTCTCGGTTTGTTCGCGGAGTCACCTAGTGCAG,25000 fluorescence intensity (a.u.)
10,TGCCAGCACAAATCTCGAAGCACATCCAATGATCCAAGACCGGAGTCACCTAGTGCAG,9540 fluorescence intensity (a.u.)
11,AATGTTCAAAATTGTGCAATCAAGGTCTTACGGCAGTATACGGAGTCACCTAGTGCAG,8120 fluorescence intensity (a.u.)
12,TCTGCGAGGAAGAACCCATTCAGATTACGCTGCATTTTTTCGGAGTCACCTAGTGCAG,8660 fluorescence intensity (a.u.)
13,GAAATGAGGGGTGGGATTGGGATTGGGATTGGAAAATGAACGGAGTCACCTAGTGCAG,11800 fluorescence intensity (a.u.)
14,GGTTTGTTTGGAGGCGCAATGTTTCTCACCCTGTCGTTCCCGGAGTCACCTAGTGCAG,12700 fluorescence intensity (a.u.)
15,AAACAGACCCTTAATATGCTATATTTGTCTCCAATAAAACCGGAGTCACCTAGTGCAG,8480 fluorescence intensity (a.u.)
16,CACTAAGTCCGTTCCCATGCCCATTTCTCCCTGCATATTACGGAGTCACCTAGTGCAG,9680 fluorescence intensity (a.u.)
17,ACTCTTTACTCTTTCTTTTCTTCTTTCTTTTTTGGCGGGGCGGAGTCACCTAGTGCAG,21200 fluorescence intensity (a.u.)
18,ATAATAGGGTTATTCATAATATGGCAGGGTTTTTGGTTAGCGGAGTCACCTAGTGCAG,10300 fluorescence intensity (a.u.)
19,CTTCAACTTTCTCGTTTTCCGTCAGCACGCTTTCCAAACTCGGAGTCACCTAGTGCAG,9080 fluorescence intensity (a.u.)
20,GTGGAATCGTTCGTTCTTGACTTCACCTACCAAGATTTGCCGGAGTCACCTAGTGCAG,8640 fluorescence intensity (a.u.)
21,TTGGTCTCTCCTCGTCGCTGGGGTTCTTTGTTCTTGTAGTCGGAGTCACCTAGTGCAG,10000 fluorescence intensity (a.u.)
22,ATGTCTGTATCTGTTATTGTTTCTATTGTGTCTGATCCAACGGAGTCACCTAGTGCAG,8980 fluorescence intensity (a.u.)

row,Sequence,binding signal
1,TTTACAGTTGATTTTGACGGGTTTGTTGGCGAGGATTTTTCGGAGTCACCTAGTGCAG,9360 fluorescence intensity (a.u.)
2,ACTTGCCTTGTTTCTTGTTCTTGTTCATTTCGACCGTTGTCGGAGTCACCTAGTGCAG,17100 fluorescence intensity (a.u.)
3,TGGTTTGGTTTGGTTCTTTGTTGTTGCTGCCGCTGCCGCGCGGAGTCACCTAGTGCAG,31400 fluorescence intensity (a.u.)
4,CGTCCTTATTGTGGTTTTCCACGTGTTTGTCTCTGTGTTTCGGAGTCACCTAGTGCAG,13300 fluorescence intensity (a.u.)
5,TTAACTGCAACCATAAGTTTCTGCGCCTAACTTTGATCGTCGGAGTCACCTAGTGCAG,8850 fluorescence intensity (a.u.)
6,TGTTAACTTTTTAGTACGTGTTTGACTATTCGTTTTATTCCGGAGTCACCTAGTGCAG,12800 fluorescence intensity (a.u.)
7,TAACTGCGTTGACATGTCGCCTTGCTATACTCACATTCTTCGGAGTCACCTAGTGCAG,9470 fluorescence intensity (a.u.)
8,GGGCGTGGTGGTGGTGGTGGTGGTTATACGGTTTTCGGTTCGGAGTCACCTAGTGCAG,25900 fluorescence intensity (a.u.)
9,TCTCTCTCCTTTTGTTGCTTCCATTTCTCGTTCTTGCACGCGGAGTCACCTAGTGCAG,10500 fluorescence intensity (a.u.)
10,ATGTCATGTCATGTCGCATATCTCCCATGTCTTGGCACGACGGAGTCACCTAGTGCAG,9540 fluorescence intensity (a.u.)
11,CCTTTTGTCAGTCTAGCCAAAGATCTAGGATCTTCAACACCGGAGTCACCTAGTGCAG,8100 fluorescence intensity (a.u.)
12,CTATATTCGAGGGAGTCCTTGTGGACTTTTTCCTTCTTTCCGGAGTCACCTAGTGCAG,9390 fluorescence intensity (a.u.)
13,ATCCCGCTTATCCCACTTCTAATTCATTTTTTCTTTTAAACGGAGTCACCTAGTGCAG,10900 fluorescence intensity (a.u.)
14,TTAGTACTATTAATTTGGTGGGGTTGGGTGGGTGCTGTAACGGAGTCACCTAGTGCAG,16700 fluorescence intensity (a.u.)
15,CTTGCCGGCCTCCACCGCTAATGTTTGTGCACACAGAAAACGGAGTCACCTAGTGCAG,8330 fluorescence intensity (a.u.)
16,ACCGCACAGAGAGGGAGGAGGCGGGGAGGACGGTGAGGGGCGGAGTCACCTAGTGCAG,10500 fluorescence intensity (a.u.)
17,TTTAATGTATGACACCGTTGACTTTTTAACCAACGTTTGACGGAGTCACCTAGTGCAG,36300 fluorescence intensity (a.u.)
18,TCCCACTCAGCTGTCCGTCCGCCAATCACTGTACTTCTATCGGAGTCACCTAGTGCAG,22000 fluorescence intensity (a.u.)
19,TTTTCCGTGTTTTCCGTTTCTGTTTGTTTGGCTTTTTTTTCGGAGTCACCTAGTGCAG,18600 fluorescence intensity (a.u.)
20,TTCATATCTGCTTTTTCCTATATATGTGTGTGTGACTGCACGGAGTCACCTAGTGCAG,9710 fluorescence intensity (a.u.)
21,AATTCCTGGCTACGCCACTGCTGCTCTATATATCAAGCCGCGGAGTCACCTAGTGCAG,8080 fluorescence intensity (a.u.)
22,ATCGCGAAGTTCGCGACCCGATTCCTCTCCGCCCGCCATGCGGAGTCACCTAGTGCAG,8380 fluorescence intensity (a.u.)

row,Sequence,binding signal
1,GTTCAGTCACTCGCACGCTCGCTCGATCACCCGGCCGCCGCGGAGTCACCTAGTGCAG,10200 fluorescence intensity (a.u.)
2,ATTTTGATTAGTGCGTTTGATTAGTGGTGTTTATTATGTCCGGAGTCACCTAGTGCAG,9410 fluorescence intensity (a.u.)
3,GAGGACTGGGGAGGGCGGGGAGAGGGGAGGGCGTCGCGTGCGGAGTCACCTAGTGCAG,24500 fluorescence intensity (a.u.)
4,CGCTCACTCGGTTTGGTTTGGTTTGGATTGTATTGGGTTGCGGAGTCACCTAGTGCAG,39200 fluorescence intensity (a.u.)
5,TTCGGGCATACGCCACCCCGCCTTGTCATCCACCGCGCCCCGGAGTCACCTAGTGCAG,8470 fluorescence intensity (a.u.)
6,CTCGTTGTCGTGCTGCTTGTAATTCATCTAGTTTGTCTACCGGAGTCACCTAGTGCAG,10000 fluorescence intensity (a.u.)
7,TTTTTTTCAATTCGTTTTTTTTTCATTTTTCATCGTCTTTCGGAGTCACCTAGTGCAG,8400 fluorescence intensity (a.u.)
8,CGCCGCCCATCTTGTCCCAATTCGGCTCCTATAAATTTCCCGGAGTCACCTAGTGCAG,8750 fluorescence intensity (a.u.)
9,GAGCTCGGCGAAATCGATCTGTGGGAGGGAGGGCGGCGAGCGGAGTCACCTAGTGCAG,9110 fluorescence intensity (a.u.)
10,CCCGCTGGTGCACTTCAACGCTACTCCTCTTCGCCGCCAACGGAGTCACCTAGTGCAG,9270 fluorescence intensity (a.u.)
11,GTTCTGGTTGGGATCGATTTCTTCTTCCCCTTTGTTGCTTCGGAGTCACCTAGTGCAG,9700 fluorescence intensity (a.u.)
12,GTTGTATAGGTTGGTTTTTTATGTATGACGCCGTTGACTTCGGAGTCACCTAGTGCAG,17100 fluorescence intensity (a.u.)
13,TACTACTCTCGTGTGGCAAAATTTTGTCTTAGTTCTTGAACGGAGTCACCTAGTGCAG,8100 fluorescence intensity (a.u.)
14,AATGTATGACACCGTTGACTTCTTGACCAACGTTTAACCACGGAGTCACCTAGTGCAG,18700 fluorescence intensity (a.u.)
15,TATGTCACGTATAAAATTCTAATGCTAGCTAACTACCATACGGAGTCACCTAGTGCAG,8340 fluorescence intensity (a.u.)
16,TCCTTTTGCTTTCTTTCTTTTGTGTTTTTCAAATTTCTACCGGAGTCACCTAGTGCAG,9810 fluorescence intensity (a.u.)
17,CCCATTCTTTCACTTTTGACCTTTTTTTATCATTTTGTTTCGGAGTCACCTAGTGCAG,9510 fluorescence intensity (a.u.)
18,TTTCTGAGAGGCATAGTTCATGTTTCCCCATATATACTTCCGGAGTCACCTAGTGCAG,8830 fluorescence intensity (a.u.)
19,GATCCGACTCCTACTTCTAACGTAGATTTTCGGCCTTTATCGGAGTCACCTAGTGCAG,8370 fluorescence intensity (a.u.)
20,GATAGGTTGTGTGTGTGCAGTGTGTGTTTATAAGAGGTGACGGAGTCACCTAGTGCAG,10200 fluorescence intensity (a.u.)
21,CTGCCGAAGCAACGGATCTGAATCTACGTACCGAGCTTGTCGGAGTCACCTAGTGCAG,64600 fluorescence intensity (a.u.)
22,TCCACTATGGCCATCCTGATATCTTTGATCGTCTTTTCCACGGAGTCACCTAGTGCAG,17500 fluorescence intensity (a.u.)

row,Sequence,binding signal
1,GTATAACGCCGTTGACTTTTTAACCAATGTTTGACCATTCCGGAGTCACCTAGTGCAG,40400 fluorescence intensity (a.u.)
2,ATCACCTTGCTCGATCGCCTCCGTTGTTTTGCACTAAATTCGGAGTCACCTAGTGCAG,8620 fluorescence intensity (a.u.)
3,AAATATTTGACCGTTCGTTTATTATTTTTATTTTTTTTACCGGAGTCACCTAGTGCAG,12200 fluorescence intensity (a.u.)
4,TGCTTGTTCCGGTTCCTTCCCAACCCTTTTGCAAGAACACCGGAGTCACCTAGTGCAG,9120 fluorescence intensity (a.u.)
5,CACTTTTTCATGGATTTTTACTTATTTAATGATTTTTTATCGGAGTCACCTAGTGCAG,8240 fluorescence intensity (a.u.)
6,AGCGCGCGCAGCTTTGCAGGCGTGGTCGGGGTCGTTGTGCCGGAGTCACCTAGTGCAG,9700 fluorescence intensity (a.u.)
7,CGTAGGTAAGTAGGGTTATTATAGTTATTTGTGTATATATCGGAGTCACCTAGTGCAG,9300 fluorescence intensity (a.u.)
8,ATATATATATATATATATATATGTGTGTGTGTGTGTGTCCCGGAGTCACCTAGTGCAG,14500 fluorescence intensity (a.u.)
9,CTGCCTGTCCCTTTCCTGCATCCATCCATCCATCTTGATCCGGAGTCACCTAGTGCAG,10600 fluorescence intensity (a.u.)
10,TCCTTTCCTACATGTCGCCTTTGCCGTCGCCTCAACCACACGGAGTCACCTAGTGCAG,14200 fluorescence intensity (a.u.)
11,TGTCTTTATTAAGTGCAAATGTATTTGGATTCCAACCCTTCGGAGTCACCTAGTGCAG,8180 fluorescence intensity (a.u.)
12,ATTGTTCGTCGAACTTTATCATATTATTAATCATCATATACGGAGTCACCTAGTGCAG,8960 fluorescence intensity (a.u.)
13,TCTTCGGTTTACTTATGTCCTGGCTGGTTGGGAGGGGACACGGAGTCACCTAGTGCAG,19100 fluorescence intensity (a.u.)
14,AGTTACTGAGTTAGACGTCTCAAGCTGTGTCGTGGAATAACGGAGTCACCTAGTGCAG,8700 fluorescence intensity (a.u.)
15,TTCTTCCCAGATCGTGCTTCTCCCACTCGGATCAGCCGCCCGGAGTCACCTAGTGCAG,8110 fluorescence intensity (a.u.)
16,ACGGCATTTTTCGCCCCTTTTGTCACTGAAACACTTCACCCGGAGTCACCTAGTGCAG,8860 fluorescence intensity (a.u.)
17,CTGCTATGAATTATCGGTTGCTTCCGGTGTTGGGCATTGACGGAGTCACCTAGTGCAG,12400 fluorescence intensity (a.u.)
18,GCCGGCGGCAGGGTGGGGCGGGGACGCCTGCCGGCGTCGGCGGAGTCACCTAGTGCAG,9860 fluorescence intensity (a.u.)
19,AACGTGGAAGTGGATTGGGTGGTGGGTGGGGATCCACCTACGGAGTCACCTAGTGCAG,22100 fluorescence intensity (a.u.)
20,TTCGGTTGGGTGGAGGAAGCGCGGGTGAAAAAGGTGGGGACGGAGTCACCTAGTGCAG,10600 fluorescence intensity (a.u.)
21,CTTTTTATTACCGGTGTTTCGCTTTGGACCACCCTTCAACCGGAGTCACCTAGTGCAG,9170 fluorescence intensity (a.u.)
